In PubChem BioAssay (NCATS):
Results filed as inconclusive are left out. The source made the active and inactive calls. The call rests on the fitted dose curve; in most records, active means well fitted curve in the direction sought with a large enough effect; inconclusive means small, poorly fitted or top-dose-only effect, or another doubt; inactive means no such curve, though single readings can be large; an effect the other way counts as inactive or inconclusive.

Columns and labels:
[1] = test system: Zika virus NS2B-NS3 protease; assay: Primary screen GU AMC qHTS for Zika virus inhibitors (AID 1347154);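 further: 0% = no-inhibitor control and -100% = no-enzyme control; nearly all actives have a fitted effect of over 70% in size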
Procedure, shortened: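 Unlinked Zika NS2B hydrophilic domain/NS3 protease domain noncovalent complex (25 nM final) in 10 mM Tris-HCl pH 8.0, 0.01% Tween 20, with AMC peptide substrate. Fluorescence (ex 340, em 450 nm) change over 15 min, room temperature; percent inhibition fitted to 4-parameter Hill equation.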

[2] = test system: Zika virus NS2B-NS3 protease (unlinked complex); assay: Primary screen GU Rhodamine qHTS for Zika virus inhibitors: Unlinked NS2B-NS3 protease assay (AID 1347159); further: on the % scale 0 is the no-effect control and ±100 the full control effect; nearly all actives have a fitted effect of over 60% in size
Procedure, shortened: (§1)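 Unlinked NS2B/NS3, 25 nM; Rhod110 peptide, 1.5 microM; compounds, up to 114 microM. Reaction run 15 min at RT in 10 mM Tris-HCl pH 8.0, 0.01% Tween 20; kinetic fluorescence change fitted with a 4-parameter Hill model.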

[3] = test system: Zika virus NS2B-NS3 protease (linked construct); assay: Primary screen NINDS Rhodamine qHTS for Zika virus inhibitors (AID 1347160); settings: outcome: dose series up to 57.1 µM unless noted; further: nearly all actives have a fitted effect of over 55% in size; on activity change, negative = inhibition: on the % scale 0 is the no-effect control and ±100 the full control effect
Procedure, shortened: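 Single-chain NS2B-NS3 protease, 25 nM, pH 8.0; compounds preincubated 15 min. Activity: Rhodamine110 release from 1.5 microM substrate over 15 min, room temperature, data fitted to 4-parameter Hill.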

[4] = molecular target: Protein phosphatase 1D (Homo sapiens) (UniProt O15297); assay: Rhodamine-PBP qHTS Assay for Modulators of WT P53-Induced Phosphatase 1 (WIP1) (AID 1347425); further: % of control where 0% means no effect
Sequence of Protein phosphatase 1D (Homo sapiens) (O15297 whole entry, looked up): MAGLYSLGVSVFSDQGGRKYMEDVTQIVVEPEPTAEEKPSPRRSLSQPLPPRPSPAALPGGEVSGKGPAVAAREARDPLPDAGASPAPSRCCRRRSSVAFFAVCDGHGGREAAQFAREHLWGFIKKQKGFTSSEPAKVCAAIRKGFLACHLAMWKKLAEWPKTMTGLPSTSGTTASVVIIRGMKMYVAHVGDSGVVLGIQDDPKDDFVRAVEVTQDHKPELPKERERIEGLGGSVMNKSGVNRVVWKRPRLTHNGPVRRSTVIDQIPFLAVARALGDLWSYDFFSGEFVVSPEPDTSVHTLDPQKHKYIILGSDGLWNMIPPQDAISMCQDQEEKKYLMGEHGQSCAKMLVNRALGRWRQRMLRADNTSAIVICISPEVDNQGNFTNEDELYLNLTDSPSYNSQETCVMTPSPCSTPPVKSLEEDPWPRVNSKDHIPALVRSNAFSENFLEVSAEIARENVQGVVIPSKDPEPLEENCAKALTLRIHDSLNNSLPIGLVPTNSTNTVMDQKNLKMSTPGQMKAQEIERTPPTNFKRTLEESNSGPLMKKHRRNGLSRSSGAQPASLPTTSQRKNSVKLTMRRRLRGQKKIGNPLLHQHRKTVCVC
Procedure, shortened: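 Steps: enzyme with Rh-PBP sensor and compounds, room-temperature incubation of 1 hr, baseline read, addition of VEPPL-pS-QETFS (10 uM final), kinetic fluorescence reads at 525/598 nm. Activity equals final minus baseline signal.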

[5] = qHTS to identify inhibitors of the type 1 interferon - major histocompatibility complex class I in skeletal muscle: primary screen against the NCATS Pharmaceutical Collection (AID 1347407);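 further: luminescence of HiBiT knocked into endogenous HLA-B as interferon-induced MHC class I level; on the % scale 0 is the no-effect control and ±100 the full control effect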
Procedure, shortened: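 A qHTS format is used: 8-point, 1:5 compound series with 46 uM top final concentration, applied alongside 4 ng/ml IFN-beta to HLA-B*08:01-HiBiT knock-in myoblasts. Luminescence is measured after 24 h treatment.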

[6] = qHTS to identify inhibitors of the type 1 interferon - major histocompatibility complex class I in skeletal muscle: primary screen against the NCATS Mechanism Interrogation Plate v5.0 (MIPE) Libary (AID 1347411); further: nearly all actives have a fitted effect of over 65% in size; further: potency means the concentration at half of the fitted maximal effect;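 on activity change, negative = inhibition: plate controls were vehicle for no effect and reference inhibitor for full effect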
Procedure, shortened: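 Luminescence from CRISPR HiBit-tagged endogenous HLA-B in human myoblasts reported MHC class I level after 24 h of IFN-beta (4 ng/ml) plus compound. Compounds ran as 11-point 1:3 series, top 46 uM final.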

[7] = molecular target: Protein phosphatase 1D (Homo sapiens) (UniProt O15297); assay: RapidFire Mass Spectrometry qHTS Assay for Modulators of WT P53-Induced Phosphatase 1 (WIP1) (AID 1347424);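 further: amount of dephosphorylated VEPPL-S-QETFS peptide product formed by WIP1; series mostly up to about 63 µM; plate controls were DMSO wells for no effect and GSK830371 inhibitor control at 10 µM for full effect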
Procedure, shortened: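 Mass-spectrometric measurement of dephosphorylated peptide after a 5 min room-temperature reaction of 10 nM WIP1 with 2 uM phosphopeptide, following 1 h compound preincubation in 30 mM MgCl2 buffer.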

[8] = qHTS to identify inhibitors of the type 1 interferon - major histocompatibility complex class I in skeletal muscle: primary screen against the NCATS LOPAC collection (AID 1347405);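 further: lytic HiBiT luminescence reporting HLA-B protein level; potency means the concentration at half of the fitted maximal effect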
Procedure, shortened: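 After 24 h at 37 C with compounds (7-point, 1:4.3 dilutions, 46 uM top final) plus 4 ng/ml IFN-beta, luminescence from lytic HiBiT detection was measured. HLA-B*08:01 in C25cl48 myoblasts carried an endogenous C-terminal HiBiT tag; medium lacked dexamethasone.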

[9] = qHTS for inhibitors of adenylyl cyclases using a fission yeast platform: a pilot screen against the NCATS LOPAC library (AID 1347410);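 further: plate controls were DMSO vehicle for no effect and DPI positive control for full effect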
Procedure, shortened: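 Inhibition of GNAS-stimulated AC9 activity in S. pombe was inferred from derepression of a PKA-repressed fbp1-GFP reporter, measured as cytometric fluorescence after 18 h at 30C with compounds at up to 57 µM.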

[10] = Validation qHTS assay for inhibitors of Activation Induced Cytidine Deaminase (AID): UDG Counterscreen signal (AID 1347427); further: 0% is about no effect
Procedure, shortened: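 Fluorescence at 560 nm excitation, 665 nm emission reports UDG signal after 250 mM NaOH (2x) addition and 30 min. Enzymes (AID 1 uM, UDG 2 U/mL, at 4/3x) preincubated 10 min with compound, then 4 h with 4x 250 nM DJC20/DJC23 substrate at room temperature.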

[11] = Confirmatory screen GU Rhodamine qHTS for Zika virus inhibitors qHTS (AID 1347157);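 further: plate controls were no-inhibitor wells for no effect and no-enzyme wells for full effect; nearly all actives have a fitted effect of over 70% in size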
Procedure, shortened: as §1

[12] = Confirmatory screen NINDS Rhodamine qHTS for Zika virus inhibitors (AID 1347161);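 further: purified Zika NS2B-NS3 protease with linked NS2B cofactor domain and Rhodamine110 peptide substrate; series mostly up to about 110 µM; plate controls were no-inhibitor control for no effect and no-enzyme control for full effect; nearly all actives have a fitted effect of over 60% in size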
Procedure, shortened: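 In 10 mM Tris-HCl pH 8.0 containing 0.01% Tween 20, linked NS2B-NS3 protease (25 nM final) is exposed to test compounds for 15 min. Cleavage of 1.5 microM Rhodamine110 substrate is tracked by fluorescence over 15 min.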

[13] = Tertiary RLuc qRT-PCR qHTS assay for Zika virus inhibitors (AID 1347169); further: top concentration of the series differs between compounds; on the % scale 0 is the no-effect control and ±100 the full control effect; nearly all actives have a fitted effect of over 55% in size
Procedure, shortened: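 Inhibition of ZIKV-RLuc replication in Vero cells, read as Renilla luminescence 1-1.5 hrs after live-cell substrate addition, following 48-72 hrs infection at MOI 1-2 in presence of compound.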

[14] = test system: Zika virus NS2B-NS3 protease (unlinked complex); assay: Confirmatory screen GU AMC qHTS for Zika virus inhibitors (AID 1347153);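 further: percent inhibition with 0% = no inhibitor control and 100% = no enzyme control; nearly all actives have a fitted effect of over 70% in size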
Procedure, shortened: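 Unlinked enzyme 25 nM, Tris pH 8.0/0.01% Tween 20; cpd 15 min RT, dark; + AMC substrate 10 µM (Km 18.3 µM); 340/450 nm read at t0 and 15 min; % inhibition → 4-param fit.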

[15] = Vero cells viability qHTS for Zika virus inhibitors (AID 1347167); further: on the % scale 0 is the no-effect control and ±100 the full control effect
Procedure, shortened: (§2)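 To flag cytotoxic protease inhibitors, viability is measured by ATP-dependent luminescence (CellTiter Glo) after cells attached overnight receive compound for 24 to 48 hours in DMEM with 4% FBS.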

[16] = HepG2 cells viability qHTS for Zika virus inhibitors (AID 1347168); further: on the % scale 0 is the no-effect control and ±100 the full control effect
Procedure, shortened: as §2

C=CCOc1cc(Cl)ccc1C(=O)NCCN(CC)CC
inactive: Potency [1] | Potency [2] | outcome [3] | outcome [4]

CC1c2ccccc2CN1NC(=O)c1ccc(Cl)c(S(N)(=O)=O)c1 (stereo not drawn)
inactive: Potency [1] | Potency [2] | outcome [3] | Potency [5] | Potency [6] | Potency [7] | outcome [4]

CN(C)C(=O)CNC(=O)Cc1ccccc1
inactive: Potency [1] | Potency [2] | outcome [3] | Potency [5] | Potency [7] | outcome [4]

CCN(CC)CCOc1ccc(/C(=C(\Cl)c2ccccc2)c2ccccc2)cc1
inactive: Potency [1] | Potency [2] | outcome [3] | Potency [7] | outcome [4]

Nc1c(NC/C=C\COc2cc(CN3CCCCC3)ccn2)c(=O)c1=O
inactive: Potency [1] | Potency [2] | outcome [3] | Potency [5] | Potency [7] | outcome [4]

CN1CCC(N(Cc2cccs2)c2ccccc2)CC1
inactive: Potency [1] | Potency [2] | outcome [3] | Potency [5] | Potency [7] | outcome [4]

CC1CN(c2cc3c(cc2F)c(=O)c(C(=O)O)cn3-c2ccc(F)cc2F)CCN1 (stereo not drawn)
inactive: activity change, negative = inhibition [1] -3.57% [at 4.99 µM] | Potency [2] | activity change, negative = inhibition [7] -2.72% [at 6.17 µM] | activity change, negative = inhibition [4] 0.0772% [at 4.81 µM]

CCN1C(=O)c2ccccc2C1Nc1ccc(OCCN2CCCCC2)cc1 (stereo not drawn)
inactive: Potency [1] | Potency [2] | outcome [3] | Potency [7] | outcome [4]

CC(C)N(CCC(=O)c1ccc2ccccc2c1)Cc1ccccc1
active: Potency [8] 12.6 µM | Potency [6] 5.87 µM
inactive: Potency [1] | outcome [3] | outcome [9] | outcome [10]

CO/N=C(/C(=O)N[C@@H]1C(=O)N2C(C(=O)O)=C(Cn3nnc(C)n3)CS[C@H]12)c1csc(N)n1
inactive: Potency [1] | Potency [2] | outcome [3] | Potency [5] | Potency [7] | outcome [4]

O=C(O)Cc1ccccc1Oc1ccc(Cl)cc1Cl
inactive: Potency [1] | Potency [2] | outcome [3] | Potency [5] | Potency [7] | outcome [4]

CCOC(=O)c1ccc(OCCN2C[C@H](O)[C@@H](O)[C@H](O)[C@H]2CO)cc1
inactive: Potency [1] | Potency [2] | outcome [3] | Potency [5] | outcome [4]

O=C(COCCOCCOCC(=O)Nc1c(I)cc(I)c(C(=O)O)c1I)Nc1c(I)cc(I)c(C(=O)O)c1I
inactive: Potency [1] | Potency [11] | Potency [12] | Potency [13] | Potency [5] | Potency [7] | outcome [4]

N[C@@H](Cc1cc(I)c(O)c(I)c1)C(=O)O
inactive: Potency [14] | outcome [15] | outcome [16] | Potency [13] | Potency [5]
